Measured values reported in PubChem BioAssay AID1159580 (chemical genetic matrix, 2015).
In all, about 5,500 compounds went through this assay and about 2,000 (36%) were called active. About 18% were inconclusive and are not listed. No stated cut-off is given here; in the data, active means normalized growth mostly below about 0.91 (no sharp cut-off); inconclusive means no clear call, values can overlap the other calls; inactive means mostly above about 0.92. The list shows a part of the results.

Test: chemical genetic growth profiling, strain panel (AID 1159580);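 further: tested at 20 µM; growth read once vehicle control cultures reached saturation at 30 °C; 1 = growth at the plate median or of vehicle wells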
Details: growth OD

Measured: normalized growth

Cc1cc(O)cc(O)c1C(=O)O
inactive: S. cerevisiae deletion strains, locus YJR066W, strain TOR1, stronger effect = lower value 1.01 | S. cerevisiae deletion strains, locus YJR075W, strain HOC1, stronger effect = lower value 1.01 | S. cerevisiae deletion strains, locus YKL009W, strain mrt4, stronger effect = lower value 0.964 | S. cerevisiae deletion strains, locus YKL068W, stronger effect = lower value 0.992 | S. cerevisiae deletion strains, locus YKL085W, strain MDH1 (second series), stronger effect = lower value 1 | S. cerevisiae deletion strains, locus YKL085W, strain MDH1, stronger effect = lower value 1 | S. cerevisiae deletion strains, locus YKL160W, strain elf1, stronger effect = lower value 0.994 | S. cerevisiae deletion strains, locus YKL190W, strain CNB1, stronger effect = lower value 0.978 | S. cerevisiae deletion strains, locus YKR001C, strain vps1, stronger effect = lower value 1.01 | S. cerevisiae deletion strains, locus YKR026C, strain gcn3, stronger effect = lower value 1.02 | S. cerevisiae deletion strains, locus YKR091W, strain srl3, stronger effect = lower value 1.01 | S. cerevisiae deletion strains, locus YLL001W, strain dnm1, stronger effect = lower value 0.992 | S. cerevisiae deletion strains, locus YLL026W, stronger effect = lower value 1.02 | S. cerevisiae deletion strains, locus YLL041C, strain sdh2, stronger effect = lower value 1.03 | S. cerevisiae deletion strains, locus YLR027C, strain aat2, stronger effect = lower value 1.03 | S. cerevisiae deletion strains, locus YLR039C, strain RIC1, stronger effect = lower value 1.19 | S. cerevisiae deletion strains, locus YLR058C, strain SHM2, stronger effect = lower value 1.02 | S. cerevisiae deletion strains, locus YLR102C, strain apc9, stronger effect = lower value 1.01 | S. cerevisiae deletion strains, locus YLR113W, strain HOG1, stronger effect = lower value 1.09 | S. cerevisiae deletion strains, locus YLR221C, strain rsa3, stronger effect = lower value 1.04 | S. cerevisiae deletion strains, locus YLR258W, strain gsy2, stronger effect = lower value 1.04 | S. cerevisiae deletion strains, locus YLR262C, strain YPT6 (second series), stronger effect = lower value 1.04 | S. cerevisiae deletion strains, locus YLR268W, strain sec22, stronger effect = lower value 1.04 | S. cerevisiae deletion strains, locus YLR320W, strain mms22, stronger effect = lower value 1.03 | S. cerevisiae deletion strains, locus YLR330W, strain CHS5, stronger effect = lower value 1.01 | S. cerevisiae deletion strains, locus YLR342W, strain FKS1 (second series), stronger effect = lower value 1.02 | S. cerevisiae deletion strains, locus YLR342W, strain FKS1, stronger effect = lower value 1.03 | S. cerevisiae deletion strains, locus YLR357W, strain rsc2, stronger effect = lower value 1.01 | S. cerevisiae deletion strains, locus YLR370C, strain arc18, stronger effect = lower value 1.01 | S. cerevisiae deletion strains, locus YLR371W, strain rom2, stronger effect = lower value 0.987 | S. cerevisiae deletion strains, locus YLR384C, strain iki3, stronger effect = lower value 1.03 | S. cerevisiae deletion strains, locus YLR418C, strain cdc73, stronger effect = lower value 1.02 | S. cerevisiae deletion strains, locus YML016C, strain PPZ1, stronger effect = lower value 1.01 | S. cerevisiae deletion strains, locus YML032C, strain rad52, stronger effect = lower value 0.99 | S. cerevisiae deletion strains, locus YML120C, strain ndi1, stronger effect = lower value 1.01 | S. cerevisiae deletion strains, locus YML124C, strain tub3, stronger effect = lower value 0.989 | S. cerevisiae deletion strains, locus YMR058W, strain fet3, stronger effect = lower value 1.03 | S. cerevisiae deletion strains, locus YMR078C, strain ctf18, stronger effect = lower value 1 | S. cerevisiae deletion strains, locus YMR125W, strain sto1, stronger effect = lower value 1 | S. cerevisiae deletion strains, locus YMR129W, stronger effect = lower value 1 | S. cerevisiae deletion strains, locus YMR205C, strain PFK2, stronger effect = lower value 1 | S. cerevisiae deletion strains, locus YMR223W, strain ubp8, stronger effect = lower value 0.978 | S. cerevisiae deletion strains, locus YMR231W, strain pep5, stronger effect = lower value 1.01 | S. cerevisiae deletion strains, locus YMR307W, strain GAS1, stronger effect = lower value 1.19 | S. cerevisiae deletion strains, locus YNL067W, strain RPL9B, stronger effect = lower value 0.991 | S. cerevisiae deletion strains, locus YNL071W, strain lat1, stronger effect = lower value 1.01 | S. cerevisiae deletion strains, locus YNL153C, strain GIM3, stronger effect = lower value 0.998 | S. cerevisiae deletion strains, locus YNL183C, strain NPR1, stronger effect = lower value 1.01 | S. cerevisiae deletion strains, locus YNL209W, strain ssb2, stronger effect = lower value 1 | S. cerevisiae deletion strains, locus YNL233W, strain BNI4, stronger effect = lower value 1.04 | S. cerevisiae deletion strains, locus YNL248C, strain rpa49, stronger effect = lower value 1.03 | S. cerevisiae deletion strains, locus YNL250W, strain rad50, stronger effect = lower value 0.905 | S. cerevisiae deletion strains, locus YNL271C, strain bni1, stronger effect = lower value 0.98 | S. cerevisiae deletion strains, locus YNL298W, strain CLA4, stronger effect = lower value 1.01 | S. cerevisiae deletion strains, locus YNL307C, strain MCK1, stronger effect = lower value 1 | S. cerevisiae deletion strains, locus YNL322C, strain KRE1 (second series), stronger effect = lower value 1 | S. cerevisiae deletion strains, locus YNR049C, strain mso1, stronger effect = lower value 1.02 | S. cerevisiae deletion strains, locus YNR052C, strain pop2, stronger effect = lower value 1 | S. cerevisiae deletion strains, locus YOL012C, strain htz1 0.732 | S. cerevisiae deletion strains, locus YOL147C, strain pex11, stronger effect = lower value 0.988 | S. cerevisiae deletion strains, locus YOR001W, strain rrp6, stronger effect = lower value 1.02 | S. cerevisiae deletion strains, locus YOR061W, strain CKA2, stronger effect = lower value 1.02 | S. cerevisiae deletion strains, locus YOR069W, strain VPS5, stronger effect = lower value 1.01 | S. cerevisiae deletion strains, locus YOR070C, strain gyp1, stronger effect = lower value 1.02 | S. cerevisiae deletion strains, locus YOR080W, strain dia2, stronger effect = lower value 1.02 | S. cerevisiae deletion strains, locus YOR083W, strain WHI5, stronger effect = lower value 0.989 | S. cerevisiae deletion strains, locus YOR106W, strain vam3, stronger effect = lower value 0.98 | S. cerevisiae deletion strains, locus YOR136W, strain idh2, stronger effect = lower value 0.991 | S. cerevisiae deletion strains, locus YOR144C, strain elg1, stronger effect = lower value 0.996 | S. cerevisiae deletion strains, locus YOR184W, strain ser1, stronger effect = lower value 1.09 | S. cerevisiae deletion strains, locus YOR231W, strain MKK1, stronger effect = lower value 1.11 | S. cerevisiae deletion strains, locus YOR265W, strain rbl2, stronger effect = lower value 1.01 | S. cerevisiae deletion strains, locus YOR270C, strain vph1, stronger effect = lower value 1.07 | S. cerevisiae deletion strains, locus YOR290C, strain snf2, stronger effect = lower value 1 | S. cerevisiae deletion strains, locus YOR316C, strain cot1, stronger effect = lower value 0.977 | S. cerevisiae deletion strains, locus YPL051W, strain arl3, stronger effect = lower value 0.986 | S. cerevisiae deletion strains, locus YPL055C, strain LGE1, stronger effect = lower value 1.09 | S. cerevisiae deletion strains, locus YPL078C, strain atp4, stronger effect = lower value 0.997 | S. cerevisiae deletion strains, locus YPL106C, strain sse1, stronger effect = lower value 0.986 | S. cerevisiae deletion strains, locus YPL240C, strain hsp82, stronger effect = lower value 1.01 | S. cerevisiae deletion strains, locus YPL241C, strain CIN2, stronger effect = lower value 0.999 | S. cerevisiae deletion strains, locus YPL256C, strain CLN2, stronger effect = lower value 1.09 | S. cerevisiae deletion strains, locus YPR119W, strain clb2, stronger effect = lower value 0.981 | S. cerevisiae deletion strains, locus YPR141C, strain kar3, stronger effect = lower value 0.973 | S. cerevisiae deletion strains, locus YPR163C, strain tif3, stronger effect = lower value 1 | S. cerevisiae deletion strains, locus YPR167C, strain met16, stronger effect = lower value 0.996 | S. cerevisiae deletion strains, strain wtn01, stronger effect = lower value 1.02 | S. cerevisiae strains, strain wild type, stronger effect = lower value 1.03
